Sampled rows, rich in hits. Any-hit rate of the full collection: about 5.5%.
RORgamma inh: blocks mouse ROR gamma transcriptional activity | Drosophila S2 Gal4-RORgamma UAS-luciferase reporter, 20 h | Potency, µM (highest dose often 53.6 µM), inactives show at the top dose activity change, negative = inhibition, hits mostly inhibitors | actives 5.4% (n = 310,000) | AID 2551; note: % is set by controls: 0 for no effect and ±100 for the full control effect; nearly all actives have a fitted effect of over 60% in size
Target sequence (P51450 whole entry, looked up, the tested form may be a part): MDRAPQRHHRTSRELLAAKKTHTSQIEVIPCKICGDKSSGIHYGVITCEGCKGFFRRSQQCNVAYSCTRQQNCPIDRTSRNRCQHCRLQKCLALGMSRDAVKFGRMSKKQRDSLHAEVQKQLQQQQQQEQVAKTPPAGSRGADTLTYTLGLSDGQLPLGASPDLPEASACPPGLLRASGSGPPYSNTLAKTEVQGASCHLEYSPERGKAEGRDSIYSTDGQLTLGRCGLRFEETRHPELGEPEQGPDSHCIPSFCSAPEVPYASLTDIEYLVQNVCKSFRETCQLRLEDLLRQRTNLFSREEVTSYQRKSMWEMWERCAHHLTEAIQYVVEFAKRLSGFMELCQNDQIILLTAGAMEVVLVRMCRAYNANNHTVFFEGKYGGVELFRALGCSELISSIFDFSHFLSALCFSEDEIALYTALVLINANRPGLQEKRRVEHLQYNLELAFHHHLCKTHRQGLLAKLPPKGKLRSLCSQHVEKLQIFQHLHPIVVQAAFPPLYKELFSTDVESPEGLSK
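Drosophila Schneider cells stably carrying a metallothionein-driven Gal4 DBD–ROR gamma fusion and a UAS-Photinus luciferase reporter were exposed to compound for 1 hr, then induced with copper sulfate (700 uM final) for 20 hr at ambient temperature before luminescence reading.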
uPA generation: blocks generation of uPA at the cell surface | actives 0.31% (n = 330,000) | cell surface uPA generation assay, qHTS | Potency, µM (series often up to 38.3 µM), for inactives: at the highest dose activity change, negative = inhibition, hits mostly inhibitors; active = well fitted inhibition curve with a large enough effect; inconclusive = small, poorly fitted or top-dose-only effect; inactive = no such curve, though single readings can be large or run the other way; tested in mouse RAW 264.7 cells; note: % is set by controls: 0 for no effect and ±100 for the full control effect; nearly all actives have a fitted effect of over 55% in size
Gal4-VP16 FLuc: Gal4-VP16 reporter inhibition counter-screen | Potency, µM (top dose mostly 53.6 µM), for inactives: at the top dose activity, negative = inhibition, hits mostly inhibitors | Drosophila S2 Gal4-VP16 UAS-luciferase, luminescence, 20 h | AID 2546 | actives 3.5% (n = 310,000);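 note: Gal4-VP16 expression switched on by copper sulfate through the metallothionein promoter; % is set by controls: 0 for no effect and ±100 for the full control effect; nearly all actives have a fitted effect of over 50% in size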
Mito fusion yeast: blocks mitochondrial division or promotes mitochondrial fusion; S. cerevisiae fusion-defective mutant growth rescue, CellTiterGlo 48 h; Potency, µM (doses to about 46.1 µM), for the others: top-dose growth rescue (activation), actives largely listed as activators; actives 0.23% (n = 320,000); AID 485298; note: % of control where 0% means no effect; nearly all actives have a fitted effect of over 45% in size
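Growth-rescue viability read-out: after 48 h at the non-permissive 37C in glycerol/ethanol YPEG, yeast mitochondrial fusion mutants are measured by CellTiterGlo luminescence; compounds (23 nl pinned per well) restoring growth score as division inhibitors or fusion activators.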
a7 integrin act: activators of alpha7 integrin expression for muscular dystrophy | alpha7betagal myoblasts, beta-gal FDG fluorescence, 48 h | Potency, µM (series often up to 38.3 µM), for inactives: at the highest dose activation, usual class: activators | actives 0.064% (n = 350,000);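 note: 100% = response of the positive control SU9516; nearly all actives have a fitted effect of over 60% in size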
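alpha7betagal+/- myoblasts (passage 13, 250/well) treated 48 h at 37C with compounds at 1:260 dilution of DMSO stock. Lysed, then beta-galactosidase activity read as FDG fluorescence (ex 480/em 540) after 30 min, with pre-read for autofluorescence.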
Chronic BCR inh: chronic active BCR signaling inhibition. ABC-DLBCL IkBa-CBG/CBR reporter, luminescence ratio, 4 h. Potency, µM (highest dose often 46.1 µM), without a hit: at the top dose activity change, negative = inhibition, usual class: inhibitors. actives 0.05% (n = 340,000). AID 493014; active = well fitted inhibition curve with a large enough effect in the signal ratio, with a control signal flat, not every such curve was filed as active; inconclusive = small, poorly fitted or top-dose-only effect, or effect the other way, or a change in a side signal; the % refers to the signal ratio;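 note: plate controls were basal doxycycline-induced cells for no effect and cells given 10 µM MG132 for full effect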
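TMD8 ABC-DLBCL cells carrying doxycycline-inducible green luciferase fused to IkappaBalpha plus unfused red luciferase were exposed to compounds (up to 46 uM) for 4 hrs at 37C. Activity came from the overlap-corrected green/red luminescence ratio.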
Active calls of the source: *. Unless noted, calls come from the whole dose curve; as a rule, active = well fitted curve in the direction sought with a large enough effect; inconclusive = small, poorly fitted or top-dose-only effect, or another doubt; inactive = no such curve, though single readings can be large; an effect the other way counts as inactive or inconclusive. Potency is the fitted concentration of half-maximal effect.

Results for CCCCNC(=O)C(=O)N/N=C/c1cccc(Br)c1 ?
RORgamma inh: inconclusive; uPA generation: -5.4%; Gal4-VP16 FLuc: 0.9%; Mito fusion yeast: -3.1%; a7 integrin act: 5.1%; Chronic BCR inh: 1.8%

Results for Cc1ccc2c(c1)N(S(=O)(=O)c1ccc(CN3C(=O)c4cccnc4C3=O)cc1)CCO2 ?
RORgamma inh: 2.2%; uPA generation: 1.1%; Gal4-VP16 FLuc: -15.3%; Mito fusion yeast: 11.2µM*; a7 integrin act: -14.7%; Chronic BCR inh: -3.2%

What do the screens show for `Cc1cccc(C)c1NC(=O)COC(=O)CN1C(=O)C2CCCCC2C1=O` (stereo not given)?
uPA generation: 11.4%; Mito fusion yeast: -1.7%; a7 integrin act: 4.9%; Chronic BCR inh: inconclusive

How did S=c1[nH]nc(-c2cc3ccccc3o2)n1Cc1ccccc1 do in these assays?
RORgamma inh: 0.631µM*; uPA generation: 3.7%; Gal4-VP16 FLuc: 1.78µM*; Mito fusion yeast: 14.1µM*; a7 integrin act: 3.8%; Chronic BCR inh: 12.4%

Results for C=CCN(C(=O)CCC(=O)Nc1cc(C)on1)C(C(=O)NC1CCCC1)c1ccc(CC)cc1 (stereo not given) ?
RORgamma inh: 5.0%; Gal4-VP16 FLuc: -7.4%; Mito fusion yeast: 12.5%; a7 integrin act: 0.0%; Chronic BCR inh: 5.4%

How did CCc1ccccc1NC(=S)NC1CC2CCCC(C1)N2Cc1cccs1 (stereo not given) do in these assays?
RORgamma inh: 11.2µM*; uPA generation: -16.8%; Gal4-VP16 FLuc: inconclusive; Mito fusion yeast: -7.2%; a7 integrin act: -38.5%; Chronic BCR inh: -0.1%

What do the screens show for `CCCCn1c(SCC(=O)NCCOC)nc2ccc(N3CCOCC3)cc2c1=O`?
RORgamma inh: inconclusive; uPA generation: 1.3%; Gal4-VP16 FLuc: -17.3%; Mito fusion yeast: -0.3%; a7 integrin act: -2.1%; Chronic BCR inh: inconclusive

How did COc1ccc(-c2cn3ccccc3n2)cc1 do in these assays?
RORgamma inh: 6.31µM*; uPA generation: 2µM*; Gal4-VP16 FLuc: 12.6µM*; Mito fusion yeast: -15.5%; a7 integrin act: inconclusive; Chronic BCR inh: inconclusive

What do the screens show for `CCCCNC(=S)N/N=C/c1sccc1C`?
RORgamma inh: 1.12µM*; Gal4-VP16 FLuc: -29.6%; Mito fusion yeast: 1.2%; a7 integrin act: 0.0%; Chronic BCR inh: inconclusive

What do the screens show for `O=C(Nc1nnc(-c2cccs2)o1)c1cccc(C(F)(F)F)c1`?
RORgamma inh: 0.112µM*; uPA generation: inconclusive; Gal4-VP16 FLuc: 0.112µM*; Mito fusion yeast: 12.3%; a7 integrin act: -43.2%; Chronic BCR inh: inconclusive

What do the screens show for `O=C(Cc1csc(Nc2nc(=S)[nH]c3ccccc23)n1)NCc1ccc(Cl)cc1`?
RORgamma inh: 3.55µM*; uPA generation: 21.1%; Gal4-VP16 FLuc: 10µM*; Mito fusion yeast: -6.6%; a7 integrin act: 10.6%; Chronic BCR inh: 0.1%

Results for Cc1ccc(N2C(=O)C3C4C=CC(CNC(=S)N5CCN(c6ccccn6)CC5)(O4)C3C2=O)cc1 (stereo not given) ?
RORgamma inh: inconclusive; uPA generation: -6.1%; Gal4-VP16 FLuc: -27.1%; Mito fusion yeast: -6.1%; a7 integrin act: -24.7%; Chronic BCR inh: 15.7%

How did COc1ccccc1N/C=C(\C#N)c1nc2ccccc2[nH]1 do in these assays?
RORgamma inh: inconclusive; uPA generation: -17.7%; Gal4-VP16 FLuc: -14.0%; Mito fusion yeast: 0.5%; a7 integrin act: -30.0%; Chronic BCR inh: 7.2%

Results for COc1ccc(-c2nnc(Nc3nc4c(OC)cccc4s3)o2)c(OC)c1 ?
RORgamma inh: 1.58µM*; uPA generation: inconclusive; Gal4-VP16 FLuc: inconclusive; Mito fusion yeast: -1.9%; a7 integrin act: -22.2%; Chronic BCR inh: inconclusive

What do the screens show for `CC(C)[C@@H]1CC[C@@H](C)c2c(-c3ccccc3)n[nH]c21`?
RORgamma inh: 15.8µM*; uPA generation: 1.8%; Gal4-VP16 FLuc: inconclusive; Mito fusion yeast: -18.6%; a7 integrin act: -7.9%; Chronic BCR inh: inconclusive

Results for Cn1ccnc1C1CCCCN1Cc1nc(Cc2cccc(C(F)(F)F)c2)no1 (stereo not given) ?
RORgamma inh: 7.08µM*; uPA generation: -1.8%; Gal4-VP16 FLuc: inconclusive; Mito fusion yeast: -1.8%; a7 integrin act: 4.3%; Chronic BCR inh: -9.5%

Results for O=C(NNC(=S)NC(=O)c1ccccc1)c1cccnc1 ?
RORgamma inh: inconclusive; uPA generation: -12.9%; Gal4-VP16 FLuc: inconclusive; Mito fusion yeast: -0.1%; a7 integrin act: inconclusive; Chronic BCR inh: inconclusive

What do the screens show for `O=C(NNC1=NS(=O)(=O)c2ccccc21)c1ccc([N+](=O)[O-])cc1`?
RORgamma inh: 12.6µM*; uPA generation: -4.7%; Gal4-VP16 FLuc: inconclusive; Mito fusion yeast: -4.5%; a7 integrin act: -11.0%; Chronic BCR inh: inconclusive

What do the screens show for `CC(C)C[C@H](NC(=O)c1[nH]cnc1C(=O)Nc1ccc(CNC(=O)OC(C)(C)C)cc1)C(=O)OCc1ccccc1`?
RORgamma inh: 5.62µM*; uPA generation: -2.5%; Gal4-VP16 FLuc: inconclusive; Mito fusion yeast: 5.8%; a7 integrin act: -37.7%; Chronic BCR inh: 2.3%

What do the screens show for `COC(=O)c1ccc2nc(NC(=O)C(C)C)sc2c1`?
RORgamma inh: inconclusive; uPA generation: -14.6%; Gal4-VP16 FLuc: -26.8%; Mito fusion yeast: 11.4%; a7 integrin act: 29.5%; Chronic BCR inh: inconclusive

How did COc1ccc(C2/C=C\CN(C(=O)c3ccccc3)C(Cc3ccccc3)C(=O)N2Cc2ccc(F)cc2)cc1 (stereo not given) do in these assays?
RORgamma inh: inconclusive; Gal4-VP16 FLuc: -10.1%

From PubChem
